Several values for one entry are separate records, joined by “and”; a condition that tells them apart may be missing. Identical values can stand only once. The whole screen tested about 260,000 compounds, of which about 1,300 (0.5%) were called active. The sample holds actives, similar compounds and a random draw of the others, so the mix is not that of the screen.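 How the source made its calls: active means percent inhibition above 40 after rounding to a whole number; inactive means the rest.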 A structure can be active in one record and inactive in another.

The inhibition is the change of the read-out against control, counted positive when it falls.

The experiment deals with Prostaglandin E2 receptor EP2 subtype (Homo sapiens) (UniProt P43116). The experiment in a line: blockers of PGE2-driven EP2 cAMP signalling – TR-FRET cAMP, C6 glioma cells, primary screen (AID 1422).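 Further: rat C6 glioma host cells with rolipram phosphodiesterase inhibitor present; the protocol text gives 20 µM as final concentration.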 To be noted: C6 glioma cells expressing human EP2, cAMP TR-FRET; at 25 µM; stronger effect = higher value; cells stimulated with saturating PGE2. (In TR-FRET formats the signal depends on donor and acceptor labels being close together.)
Sequence of Prostaglandin E2 receptor EP2 subtype (Homo sapiens) (P43116 whole entry, looked up): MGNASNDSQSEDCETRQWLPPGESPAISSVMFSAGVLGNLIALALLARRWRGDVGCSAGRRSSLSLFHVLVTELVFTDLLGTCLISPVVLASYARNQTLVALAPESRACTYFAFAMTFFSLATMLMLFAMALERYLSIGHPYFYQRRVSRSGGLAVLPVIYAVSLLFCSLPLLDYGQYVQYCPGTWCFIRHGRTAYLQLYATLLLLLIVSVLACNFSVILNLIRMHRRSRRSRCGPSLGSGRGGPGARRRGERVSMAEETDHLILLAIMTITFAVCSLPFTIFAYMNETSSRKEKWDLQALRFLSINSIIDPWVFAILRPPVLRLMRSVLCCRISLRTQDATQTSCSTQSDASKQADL
For the compound `COc1ccc2[nH]c(=O)c(CN(CCCN(C)C)C(=S)Nc3ccccc3)cc2c1`, the inhibition is 9.95% (inactive).

As for `Cc1cccc2c(C(=O)Nc3cccc(C(=O)N4CCCCC4)c3)cc(=O)[nH]c12`, the inhibition was 4.42% (inactive).

In the case of `O=C(NC1CCN(Cc2ccccc2)CC1)c1c(F)cccc1F`, the inhibition is 2.64% (inactive).

Consider `Cc1cc(C(=O)NCCc2ccc(Cl)cc2)n(-c2ccccc2)n1`, for which the inhibition is 6.8% (inactive).

On to `O=C(c1ccc([N+](=O)[O-])cc1)[C@@H](Br)[C@@H](Br)c1ccnc2ccccc12`, for which the inhibition was 99.4% (active).

`CCOc1ccc(OCC)c(NC(=O)CSc2nc3cc4c(cc3cc2C)OCO4)c1`: the inhibition was 15.2% (inactive).

`Cc1ccc(-n2c(SCC(=O)NC(C)(C)C)nnc2-c2cccnc2)cc1C`: the inhibition was 15.1% (inactive).

`CCCc1nc2ccccc2n1CC(O)COc1ccc(F)cc1` (centres undefined): the inhibition is 10.9% (inactive).

With `COc1ccc(-n2nnnc2SCC(=O)Nc2ccc(N(C)C)cc2)cc1`, the inhibition is 8.77% (inactive).

`CC1Cc2cc(C(O)CN3CCCC3)ccc2N1C(=O)C(C)(C)C` (centres undefined): the inhibition is 6.03% (inactive).

`CCOc1ccc2nc(SCC(=O)Nc3ccc(OC)cc3)sc2c1`: the inhibition was 6.3% (inactive).

For `C=CCn1c(NC)nc2c1c(=O)n(C)c(=O)n2C`, the inhibition was 7.03% (inactive).

On to `COc1ccc2c(c1)NC1(CCN(C(=O)c3cnsc3)CC1)c1cccn1-2`, for which the inhibition is 9.97% (inactive).

In the case of `COc1cc(/C=N/Nc2nc3ccccc3s2)ccc1O`, the inhibition was 16.7% (inactive).

For the compound `O=C(CN1C(=O)[C@@H]2CCCN2C(=O)c2ccccc21)Nc1ccc2c(c1)OCCO2`, the inhibition was 6.18% (inactive).

For `O=C(O)COc1nc(N2CCCCC2)nc(N2CCCCC2)n1`, the inhibition was 11.5% (inactive).

On to `COc1ccc(C2(NC(=O)c3ccc(N4CCCCS4(=O)=O)cc3)CCCC2)cc1`, for which the inhibition was 6.96% (inactive).

In the case of `CCOc1cc(-c2c(C#N)c(N)nc(-c3ccccc3)c2CC)ccc1O`, the inhibition was 42.1% (active).

Take `O=c1cc(CSc2nnc(Cn3nnc4ccccc43)o2)c2ccccc2[nH]1`: the inhibition is 7.33% (inactive).

As to `CN(C)S(=O)(=O)c1ccc(S(=O)(=O)N2CCN(c3ccccc3F)CC2)cc1`, the inhibition was 15.4% (inactive).

On to `COc1ccccc1NC(=O)C1=C(C)NC2=C(C(=O)CCC2)C1c1ccc(C)o1` (centres undefined), for which the inhibition was 2.07% (inactive).

As to `COc1ccc(-c2cc(C(F)(F)F)nc(SCCC(=O)N3CCCCC3C)n2)cc1` (centres undefined), the inhibition was 12.1% (inactive).

For the compound `CCC(c1nnnn1C(C)(C)C)N(Cc1ccccc1)Cc1cc2ccc(C)cc2[nH]c1=O` (centres undefined), the inhibition was 5.18% (inactive).

As for `CCCc1[nH]nc2c1C(c1c(C)nn(-c3ccccc3)c1Cl)C(C#N)=C(N)O2` (centres undefined), the inhibition is 25.4% (inactive).

Take `C/C(N[O-])=C(\C)[N+]([O-])=[Co].CC(=N\[O-])/C(C)=N/[O-].[CH2-]CCN1CCOCC1.c1ccncc1`: the inhibition was 42.1% (active).

In the case of `COc1ccc2[nH]c3cc4c(=O)c5cc(OC)ccc5[nH]c4cc3c(=O)c2c1`, the inhibition is 49.6% (active).

`CCN1CCN(C(=O)Nc2cccc(Cl)c2)CC1`: the inhibition is 10.7% (inactive).

Take `COc1ccccc1OCCNCC(O)COc1cccc2[nH]c3ccccc3c12` (centres undefined): the inhibition was 15.7% (inactive) and 44.9% (active).

On to `C=CS(=O)c1sc(Cl)c(N2CCOCC2)c1[N+](=O)[O-]` (centres undefined), for which the inhibition was 116% (active).

Regarding `N#CSc1ccc(N2CCCCC2)cc1`, the inhibition is 6.1% (inactive).

As for `COc1ccc(C2(C(=O)NCCn3nc(-c4cccs4)ccc3=O)CC2)cc1`, the inhibition is 4.83% (inactive).

Turning to `O=C(O)CC1=C(Nc2ccccc2)C(=O)N(c2ccccc2)C1c1ccc(Cl)cc1` (centres undefined), the inhibition was 5.93% (inactive).

For `CC(C)(C)NCC(O)COc1cccc2[nH]c(=O)[nH]c12` (centres undefined), the inhibition is 13.5% (inactive) and 12.7% (inactive).

Take `COc1ccc(-c2cc(C(F)(F)F)nc(SCC(=O)N3CCCCC3C)n2)cc1` (centres undefined): the inhibition was 52.4% (active).

`COc1ccc2cc(C#N)c(SCC(=O)Nc3ccccc3Br)nc2c1`: the inhibition was 27% (inactive).

In the case of `COc1ccc(N(Cc2cc3cc(OC)ccc3[nH]c2=O)S(C)(=O)=O)cc1`, the inhibition was 6.17% (inactive).

Take `O=C(CN1N=C(c2ccccc2)Cn2c(cc3sccc32)C1=O)NCC1CCCO1` (centres undefined): the inhibition is 4.16% (inactive).

On to `CCOc1ccc(C2C(C(=O)c3ccco3)=C(O)C(=O)N2CCOC)cc1OC` (centres undefined), for which the inhibition is 8.68% (inactive).

In the case of `COc1ccc(CNC(=O)CCSc2nc(-c3ccco3)cc(C(F)(F)F)n2)cc1`, the inhibition is 9.17% (inactive).

In the case of `Oc1c(Cl)cc(Cl)c(Cl)c1Cc1c(O)c(Cl)cc(Cl)c1Cl`, the inhibition was 113% (active) and 18.5% (inactive).

For `CC(=O)Nc1ccc(-c2csc(NC=C3C(=O)OC(C)(C)OC3=O)n2)cc1`, the inhibition was 2.63% (inactive).

Take `COc1ccccc1CC(=O)Nc1ccc([N+](=O)[O-])cc1OC`: the inhibition was 2.1% (inactive).

As to `COc1ccc2c(c1)NC1(CCN(C(=O)c3ccc(Cl)nc3)CC1)c1cccn1-2`, the inhibition is 13% (inactive).

For the compound `c1ccc(-c2cc3c(NCC4COc5ccccc5O4)ncnc3s2)cc1` (centres undefined), the inhibition was 99.7% (active).

Turning to `O=C(/C=C/c1ccc(Cl)c([N+](=O)[O-])c1)c1ccc(O)cc1`, the inhibition was 2.09% (inactive).

With `O=C(Nc1ccccc1)c1nnsc1S(=O)(=O)c1ccc(Cl)cc1`, the inhibition was 114% (active).

As for `COc1ccc(CNc2sc3c(c2C(=O)Nc2ccccc2OC)CCC3)cc1`, the inhibition is 8.59% (inactive).

Turning to `CC1CCN(C(=O)CN(C)S(=O)(=O)c2ccc(F)cc2)CC1`, the inhibition is 7.13% (inactive).

As to `CC1=NN(Cc2ccccc2)C(=O)/C1=C/c1ccc(N(C)C)cc1`, the inhibition was 18.2% (inactive).

For the compound `O=C(O)Cc1sc(-c2ccccc2)nc1-c1cccs1`, the inhibition is 43% (active).

With `Cn1c(=O)c2cc(S(=O)(=O)NC3(c4ccccc4F)CC3)ccc2n(C)c1=O`, the inhibition is 10.9% (inactive).

Take `Cc1ccc2c(c1)C(O)CC1(CCN(CC(O)c3ccc(F)c(F)c3)CC1)O2` (centres undefined): the inhibition is 8.77% (inactive).

On to `CCOc1ccc(-n2nnnc2SCC(=O)Nc2ccc(C)c(NC(=O)CC)c2)cc1`, for which the inhibition is 10.6% (inactive).

As to `Cc1nn(CCC(=O)NC2(c3ccccc3)CCCC2)c(C)c1C`, the inhibition is 7.61% (inactive).

As to `Cc1ccc(N(CC(=O)N2CCC(C(N)=O)CC2)S(C)(=O)=O)cc1C`, the inhibition was 15.2% (inactive).

In the case of `O=[N+]([O-])c1cc([N+](=O)[O-])c2cccnc2c1O`, the inhibition is 7.12% (inactive).

As for `COC(=O)C1=C(C)NC2=C(C(=O)c3ccccc32)C1c1ccc(-c2ccc(C(=O)O)cc2)o1` (centres undefined), the inhibition was 42.5% (active).

Regarding `CC1CCc2c(sc3ncnc(SCc4cc(=O)[nH]c5ccccc45)c23)C1` (centres undefined), the inhibition was 13.1% (inactive).

Take `CCn1cc(C(=O)N2CCC(n3c(C)nc4sc(C)c(C)c4c3=O)CC2)cn1`: the inhibition is -0.97% (inactive).

For the compound `Cc1cccc(C(=O)O)c1C[C@@H]1NCC[C@@H]2c3ccccc3N[C@@H]12`, the inhibition is 46% (active).

As to `COc1cc(NC(=O)CSc2nnc3c(n2)[nH]c2ccccc23)cc(OC)c1`, the inhibition is 9.57% (inactive).

On to `CCOC(=O)c1cnc2c(c(C)nn2CC)c1Cl`, for which the inhibition is 4.46% (inactive).

With `Cc1cc(C)cc(-c2nnc(SCC(=O)N3c4ccccc4CC3C)o2)c1` (centres undefined), the inhibition is 15.9% (inactive).

On to `CC(=O)Nc1cccc([N+](=O)[O-])c1`, for which the inhibition is 3.91% (inactive).

For `COc1ccc(C2(O)CCN(CCN3CCCCC3)CC2)c(OC)c1`, the inhibition is 12.5% (inactive).

Turning to `C(=N/N1CCN(c2ccccc2)CC1)/c1cccs1`, the inhibition was 6.51% (inactive).

On to `COCC(=O)Nc1cc(C)on1`, for which the inhibition is 7.17% (inactive).

`Cc1nc(NC(=O)c2sc3nc4c(C)cccc4cc3c2N)sc1C`: the inhibition was 19.7% (inactive).

In the case of `COc1ccc(Nc2ncnc3sc(-c4ccccc4)cc23)c(OC)c1`, the inhibition was 15.7% (inactive).

`COc1ccccc1CNS(=O)(=O)c1ccc(S(=O)(=O)N2CCC(C)CC2)cc1`: the inhibition was 4.43% (inactive).

On to `O=c1[nH]c2ccccc2n2c(-c3ccccc3)nnc12`, for which the inhibition is 82.1% (active).

On to `Cn1c(=O)c2c([nH]c(=O)n2Cc2cccc3ccccc23)n(C)c1=O`, for which the inhibition was 11.4% (inactive).

Turning to `O=[N+]([O-])c1cc(Br)c(O)c(/C=N/Nc2nc3ccccc3s2)c1`, the inhibition was 77% (active).

For the compound `COc1cc(C)c(CNC(=O)c2cccc(-n3cnnc3)c2)cc1C(C)C`, the inhibition is 4.98% (inactive).

`COc1ccccc1CNC(=O)C1CCN(c2cnccn2)CC1`: the inhibition is 9.64% (inactive).

Turning to `CCn1cc(C(=O)N[C@@H](C)Cn2nnc3ccccc32)c(=O)c2ccc(C)nc21`, the inhibition was 9.07% (inactive).

On to `Cc1ccc(C(=O)C2=C(O)C(=O)N(Cc3ccccc3)C2c2ccncc2)o1` (centres undefined), for which the inhibition is 17.6% (inactive).

`O=S(=O)(O)c1ccc(O)c2ncccc12.O=S(=O)(O)c1ccc(O)c2ncccc12.[Zn]`: the inhibition is 45.1% (active).

Take `COc1ccccc1CSc1nc2ccccc2[nH]1`: the inhibition is -5.57% (inactive).

As for `Cc1ccc2cc(CN(Cc3cccs3)Cc3nnnn3Cc3ccco3)c(=O)[nH]c2c1`, the inhibition is 12.8% (inactive).

As for `COc1ccc2[nH]c(=O)c(CN(Cc3ccc4c(c3)OCO4)S(=O)(=O)c3ccc(F)cc3)cc2c1`, the inhibition was 12% (inactive).

Take `Cc1[nH]nc2c1C(c1ccc(OCC(=O)N3CCCC3)cc1)C(C#N)=C(N)O2` (centres undefined): the inhibition is 10.8% (inactive).

Regarding `CCN1/C(=C/C(=S)Nc2ccccc2)Sc2ccccc21`, the inhibition is 11.8% (inactive).

Take `Cc1ccc(CNS(=O)(=O)c2cccc(S(=O)(=O)N3CCCC3)c2)cc1`: the inhibition is 10.8% (inactive).

In the case of `CC(Nc1nc(N2CCCC2)nc2ccccc12)c1ccccc1` (centres undefined), the inhibition was 48.2% (active).

For the compound `CCc1nnc(NC(=O)CSc2nnnn2-c2ccc(F)cc2)s1`, the inhibition is 7.48% (inactive).

Regarding `CC1CCN(C(=O)CSc2nc3ccccc3n2Cc2ccccc2)CC1`, the inhibition was 11.6% (inactive).

On to `COC(=O)C(C)NC(=O)COc1ccc2ccccc2c1` (centres undefined), for which the inhibition is 8.28% (inactive).

In the case of `CCN1/C(=C/c2ccc3ccc(C)cc3[n+]2CC)Sc2ccccc21`, the inhibition is 49.2% (active).

As to `COc1ccc(NC(=O)CSc2nnc3c4c5c(sc4ncn23)CC(C)CC5)cc1` (centres undefined), the inhibition was 46.8% (active).

`CN1CCN(C(c2ccc(Cl)cc2)c2nnnn2Cc2ccco2)CC1` (centres undefined): the inhibition is 13.3% (inactive).

Turning to `COc1ccc(CNC(=O)C2C3CCC4(CN(CCc5ccccc5)C(=O)C24)O3)cc1` (centres undefined), the inhibition was 8.25% (inactive).

On to `O=c1oc2ccccc2cc1-c1csc(Nc2ccc(O)cc2)n1`, for which the inhibition was 4.13% (inactive).

As for `COc1ccccc1OCC(O)Cn1c(=N)n(C)c2ccccc21` (centres undefined), the inhibition was 8.65% (inactive).

For the origin of these results see PubChem BioAssay AID1422 (Emory University Molecular Libraries Screening Center, 2008).
